Laboratory results as given in the supplement of paper PMC9177965.

Legend:
[1] = tested on: HT29 RNF43 G659fs (RNF43 659mut, CRISPR-edited); test: cell viability activity relative to DMSO (negative = inhibition); higher = more viable cells (less growth inhibition); settings: 5 µM; 96 h
Description: (§1)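 Broad Repurposing Library primary screen at a single dose of 5 uM. HT29 sg-Ctrl and HT29 RNF43 G659fs CRISPR-edited isogenic cells were seeded at 2500 cells/well in 384-well plates in duplicate and treated for 96 h. Viability was read by CellTiter-Glo and reported as % activity relative to DMSO, with MG132 as the positive control (negative = growth inhibition).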

[2] = tested on: HT29 sg-Ctrl (RNF43 wildtype); test: as above; settings: 5 µM; 96 h
Description: as §1

| Compound | cell viability activity [1] [%] | cell viability activity [2] [%] |
| --- | --- | --- |
| CCCCCCCC/C=C/CCCCCCCC(=O)OC[C@H]1O[C@@H](n2ccc(N)nc2=O)C(F)(F)[C@@H]1O | -42 | -51.8 |
| Cn1cncc1[C@@](N)(c1ccc(Cl)cc1)c1ccc2c(c1)c(-c1cccc(Cl)c1)cc(=O)n2C | -30.6 | -33.3 |
| N#Cc1ccc(Cn2cncc2CN2CCN(c3cccc(Cl)c3)C(=O)C2)cc1 | -45.7 | -43.4 |
| COc1cc2c(cc1OC)-c1cc3nc4ccccc4nc3n1C(C)(C)C2 | -64.4 | -78.1 |
| C[C@@H](Oc1cc(-c2cnn(C3CCNCC3)c2)cnc1N)c1c(Cl)ccc(F)c1Cl | -97.1 | -95.4 |
| NC(=NC1C2CC3CC(C2)CC1C3)Nc1ccc(I)cc1 (stereo unspecified) | -49.5 | -69.8 |
| O=C(Nc1ccccc1-c1cn2c(CN3CCNCC3)csc2n1)c1cnc2ccccc2n1 | -74.8 | -81.8 |
| Cn1c(Nc2ccc(C(F)(F)F)cc2)nc2cc(Oc3ccnc(-c4ncc(C(F)(F)F)[nH]4)c3)ccc21 | -82 | -67.4 |
| Nc1ncnc2c1nc(Br)n2[C@@H]1O[C@@H]2COP(=O)(O)O[C@H]2[C@H]1O | -26.8 | -6.53 |
| CCOc1cc2ncc(C#N)c(Nc3ccc(F)c(Cl)c3)c2cc1NC(=O)/C=C/CN(C)C | -77.4 | -78.7 |
| CN1CCN(Cc2ccc(-c3cnc4[nH]cc(-c5ccc6[nH]ccc6c5)c4c3)cc2)CC1 | -90.1 | -82.4 |
| C=CC(=O)Nc1cc(Nc2nccc(-c3cn(C)c4ccccc34)n2)c(OC)cc1N(C)CCN(C)C | -82.3 | -50.6 |
| CCN1CCC[C@H]1CNC(=O)c1c(OC)ccc(Br)c1OC | -49.5 | -38.6 |
